Reference: PubChem BioAssay
Values joined by “and” are separate entries in the source; they are usually repeats but may differ in a detail not shown here. Identical values can stand only once.

Columns and labels:
[1] = system: Botulinum neurotoxin type F light chain protease (Clostridium botulinum); test: Clostridium botulinum type F light chain protease inhibitors, microsphere substrate cleavage, validation (AID 588459); details: multiplex microsphere protease substrate cleavage assay, flow cytometry; at 10 µM; active compounds read high
[2] = target: Botulinum neurotoxin type A (Clostridium botulinum) (UniProt P0DPI0); test: BoNT/A light chain protease inhibitors, biochemical, multiplex microsphere flow cytometry, validation set (AID 588460); details: at 10 µM, active compounds read high
[3] = target: Lethal factor (Bacillus anthracis) (UniProt P15917); test: Bacillus anthracis lethal factor inhibition, microsphere flow cytometry protease assay, validation at 10 µM (AID 588461); details: multiplex microsphere protease cleavage assay, active compounds read high

Measured: inhibition

CC1(C)Cc2nc3sc4c(=O)n(CC(N)=O)cnc4c3cc2CO1
inactive: [1] -0.6% | [2] 1.1% | [3] -3.8%

COc1ccccc1/C=C/C(=O)OCCN1CCOCC1
inactive: [1] 3% | [2] -2.1% | [3] -6.7%

Nc1ccc(C(=O)O)c(O)c1
inactive: [1] -4.5% and 1.6% | [2] -0.4% and -0.2% | [3] -12% and -5.3%

CCN1CCN(C(=S)c2ccc(OC)cc2)CC1
inactive: [1] 2.2% | [2] -0.9% | [3] 11.9%

O=c1nc2sc3ccccc3n2c(=O)n1-c1ccc(Cl)cc1
inactive: [1] 0.3% | [2] -1.6% | [3] -7.9%

Cc1cc(C(=O)Nc2ccccc2C(=O)N2CCCCC2)ccc1[N+](=O)[O-]
inactive: [1] 2.8% | [2] 2.4% | [3] -0.1%

COC(=O)c1ccc2c(c1)C(=O)/C(=C/c1ccc(O)cc1)O2
inactive: [1] -0.8% | [2] 0.7% | [3] -8.5%

COc1cc(COc2ccc3c(C)c(Cc4ccccc4)c(=O)oc3c2)cc(OC)c1OC
inactive: [1] 3.5% | [2] 0.9% | [3] -2.3%

COc1ccc(CN(C)CCc2ccccn2)cc1OC
inactive: [1] -2.7% | [2] 0.2% | [3] -7.1%

Cc1csc(N)n1
inactive: [1] 0.3% | [2] 0.1% | [3] 3%

O=C(NC1CC1)C1CCN(C2CCN(C(=O)Cc3ccc(F)cc3)CC2)CC1
inactive: [1] -2.4% | [2] -0.6% | [3] 4.9%

O=C(COc1ccc2ccc(=O)oc2c1)c1ccccc1
inactive: [1] -5.2% | [2] -1.1% | [3] 1%

c1ccc(CC2=NCCN2)cc1
inactive: [1] 1.9% | [2] -1.4% | [3] -4.7%

CCCCC/C=C\C[C@H](O)/C=C/c1cccc(C[C@H](O)CCCCO)n1
inactive: [1] 2.3% | [2] 1.9% | [3] -6.2%

CCCC(=O)Nc1ncnc2c1ncn2[C@@H]1O[C@@H]2COP(=O)(O)O[C@H]2[C@H]1OC(=O)CCC
inactive: [1] -0.5% | [2] -1% | [3] -2.7%

COc1cc(CC(=O)NCCc2ccc(S(N)(=O)=O)cc2)cc(OC)c1OC
inactive: [1] 4.1% | [2] 1.6% | [3] 6.5%

O=C(CS(=O)(=O)c1ccccc1)c1ccc2c(c1)OCCO2
inactive: [1] 3.2% | [2] 0.7% | [3] 2.2%

COc1ccc(CCCC(=O)O)c(C)c1
inactive: [1] -0.2% | [2] 0.1% | [3] 6.1%

COc1c(C)cc(C(=O)C2CCCN(Cc3ccc(Oc4ncccn4)cc3)C2)cc1C (stereo not drawn)
inactive: [1] -2.8% | [2] -1.2% | [3] -4.4%

CC(C)CC(=O)OC1C(N2CCOCC2)c2c(ccc(/C=C/C(=O)N3CCOCC3)c2O)OC1(C)C (stereo not drawn)
inactive: [1] 0.5% | [2] -0.5% | [3] -0.5%

Cc1ccc(C2CC(=O)C(C=NCCN3CCN(C(=S)Nc4ccccc4)CC3)=C(O)C2)cc1 (stereo not drawn)
inactive: [1] -0.8% | [2] 0.1% | [3] 5.4%

O=C(O)Cc1ccc(-c2ccccc2)cc1
inactive: [1] 0.5% | [2] -1.2% | [3] 0.5%

CN(CCCN1CCOCC1)Cc1cn(C)nc1-c1ccccc1F
inactive: [1] 0% | [2] -0.8% | [3] -6.1%

CCn1c(N2CCN(CC(=O)c3c(C)n(C)c4ccc(OC)cc34)CC2)nc2c1c(=O)[nH]c(=O)n2C
inactive: [1] -1.4% | [2] -0.8% | [3] -10.7%

COc1ccc(CNCCC2(C(C)C)CCOC(C)(C)C2)cc1 (stereo not drawn)
inactive: [1] 1.9% | [2] 0.8% | [3] -4%

COc1cc2c(cc1O)CC[C@@H]1[C@@H]2CC[C@]2(C)[C@@H](O)CC[C@@H]12
inactive: [1] -2.1% | [2] -2.2% | [3] -2.9%

O=C(/C=C/c1ccco1)Nc1ccccc1C(=O)O
inactive: [1] 0.9% | [2] -0.2% | [3] 1.7%

CCn1cc(C(=O)O)c(=O)c2cc(F)c(N3CCNCC3)cc21
inactive: [1] -0.1% | [2] -0.5% | [3] 2.3%

CCn1c(=N)c(C(=O)NC)cc2c(=O)n3cccc(C)c3nc21
inactive: [1] 3.8% | [2] 3.8% | [3] 5.6%

COCCOC(=O)C1=C(C)NC(C)=C(C(=O)OC(C)C)C1c1cccc([N+](=O)[O-])c1 (stereo not drawn)
inactive: [1] -2.2% | [2] -0.7% | [3] -4.8%

CC(=O)N[C@@H](CS)C(=O)O
inactive: [1] 5.5% | [2] -0.8% | [3] 2.4%

COC(=O)c1cc(OC)c(OC)cc1NC(=O)Nc1ccc(OC)cc1OC
inactive: [1] -4% | [2] -0.8% | [3] 5.9%

Fc1ccc(-n2cc(CNCCc3ccccn3)c(-c3ccccc3Cl)n2)cc1
inactive: [1] -1.9% | [2] 1.1% | [3] 6.5%

COc1ccc2c(c1)C=CC1(O2)N(CCO)c2ccccc2C1(C)C (stereo not drawn)
inactive: [1] 3% | [2] -0.7% | [3] -7.3%

O=C(c1ccccc1)N1CCN(C(=O)c2ccccc2)CC1
inactive: [1] -0.3% | [2] -0.7% | [3] -0.8%

C[C@H]1C[C@@H]2[C@H]([C@@H](O)C[C@@]3(C)[C@H]2CC[C@]3(O)C(=O)CO)[C@@]2(C)C=CC(=O)C=C12
inactive: [1] -2.2% | [2] 0.7% | [3] -0.7%

O=c1[nH]cc(F)c(=O)[nH]1
inactive: [1] 0.6% | [2] -1.2% | [3] -1.9%

Cc1cc(C(C)(C)C)c(O)c(C)c1CC1=NCCN1
inactive: [1] 0.7% | [2] -1.1% | [3] 3.7%

CCOC(=O)C1C(=O)OC2(CCOC(C)(C)C2)C1C(=O)OCC (stereo not drawn)
inactive: [1] -2.7% | [2] -0.2% | [3] -0.1%

Cc1ccc2c(CN3CCN(Cc4ccc5c(c4)OCO5)CC3)cc(=O)oc2c1C
inactive: [1] -2.8% | [2] 0.6% | [3] -5.7%

COc1cc(C(=O)Nc2ccc(N(C)C)cc2)c([N+](=O)[O-])cc1OC
inactive: [1] -2.4% | [2] -0.2% | [3] -19.3%

NC[C@H]1O[C@H](O[C@H]2[C@H](O)[C@@H](O[C@H]3O[C@H](CO)[C@@H](O)[C@H](N)[C@H]3O)[C@H](N)C[C@@H]2N)[C@H](N)C[C@@H]1O
inactive: [1] 3.4% | [2] -1.1% | [3] -1.8%

CCC[C@@H]1C[C@@H](C(=O)N[C@H]([C@@H](C)O)[C@H]2O[C@H](SC)[C@H](O)[C@@H](O)C2O)N(C)C1 (stereo partly drawn)
inactive: [1] 3.2% | [2] -1.6% | [3] 0.6%

CCOC(=O)c1ccc(N2C(=O)C(CC(N)=O)N(CCc3ccc(OC)c(OC)c3)C2=S)cc1 (stereo not drawn)
inactive: [1] 2% | [2] 1.1% | [3] -0.3%

C[C@@H]1C[C@H]2[C@@H]3C[C@H](F)C4=CC(=O)C=C[C@]4(C)[C@@]3(F)[C@@H](O)C[C@]2(C)[C@@]1(O)C(=O)CO
inactive: [1] 0.3% | [2] 0.4% | [3] 0.5%

CCOc1cccc(N2C(=O)CC(N(CCc3ccc(OC)c(OC)c3)C(=O)CC)C2=O)c1 (stereo not drawn)
inactive: [1] 4.3% | [2] 0.7% | [3] 0.4%

COc1ccc(S(=O)(=O)NC(Cc2cnc[nH]2)C(=O)O)cc1 (stereo not drawn)
inactive: [1] 2.4% | [2] -0.6% | [3] -0.5%

CC(=O)[C@H]1CC[C@H]2[C@@H]3CCC4=CC(=O)CC[C@]4(C)[C@H]3[C@H](O)C[C@]12C
inactive: [1] -0.3% | [2] -1.3% | [3] -5.3%

CC(C)COCC(CN(Cc1ccccc1)c1ccccc1)N1CCCC1 (stereo not drawn)
inactive: [1] 1.2% | [2] -1.8% | [3] -2%

CN(CCc1cnn(C)c1)Cc1nc(CC2CC2)no1
inactive: [1] 0.2% | [2] 0.4% | [3] 7%

COc1ccc(CN2CCC(=O)NC2=O)cc1
inactive: [1] -2.3% | [2] -0.1% | [3] -3.5%

CNCCC=C1c2ccccc2CCc2ccccc21
inactive: [1] -4.9% | [2] 0.2% | [3] -5.8%

Cc1ccc2[nH]c3c(=O)n(CCCN4CCN(C)CC4)cnc3c2c1
inactive: [1] 7.8% | [2] -1% | [3] -2.5%

CN(C)C(=O)Oc1ccc[n+](C)c1
inactive: [1] -1.5% | [2] -0.6% | [3] -0.5%

CCn1ccnc1CN(C)Cc1cn(-c2cccc(C)c2)nc1-c1cccc(F)c1
inactive: [1] 0.6% | [2] -0.3% | [3] -3.5%

CCCCNc1ccc(C(=O)OCCN(C)C)cc1
inactive: [1] 0.2% | [2] 0.4% | [3] 2.7%
